Assay results: the supplement of paper PMC11732987, “Enantioselective OTUD7B fragment discovery through chemoproteomics screening and high-throughput optimisation” (Communications Chemistry, 2025)

Key:
Test in all cases: log2 ratio of Biotin-Ahx-Ub-VS probe labelling (fragment/DMSO); higher = less target engagement (more negative = stronger competition), active = hit call of the paper (q ≤ 0.05, log2 ratio ≤ -1)
Conditions in all cases: compound concentration: 200 uM; treatment time: 3 h
[1] = target: USP9X (UniProt Q93008)
Method in brief: (§1)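 Using Biotin-Ahx-Ub-VS at 0.5 µM final for 1 h, DUBs were labelled in HEK293T lysate (495 µg per sample) that had first been treated in triplicate with fragment at 200 µM or vehicle for 3 h. NeutrAvidin enrichment, LysC and trypsin digestion and diaPASEF LC-MS/MS followed. Spectronaut label-free quantities were global-median-normalised. Values are average log2 fragment/vehicle ratios by unpaired t-test, using proteins with ≥2 unique peptides.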

[2] = target: UniProt O00487
Method in brief: as §1

[3] = target: UniProt O00507
Method in brief: as §1

[4] = target: UniProt P51784
Method in brief: as §1

[5] = target: T1, UniProt Q5T2D3
T1 sequence (whole entry): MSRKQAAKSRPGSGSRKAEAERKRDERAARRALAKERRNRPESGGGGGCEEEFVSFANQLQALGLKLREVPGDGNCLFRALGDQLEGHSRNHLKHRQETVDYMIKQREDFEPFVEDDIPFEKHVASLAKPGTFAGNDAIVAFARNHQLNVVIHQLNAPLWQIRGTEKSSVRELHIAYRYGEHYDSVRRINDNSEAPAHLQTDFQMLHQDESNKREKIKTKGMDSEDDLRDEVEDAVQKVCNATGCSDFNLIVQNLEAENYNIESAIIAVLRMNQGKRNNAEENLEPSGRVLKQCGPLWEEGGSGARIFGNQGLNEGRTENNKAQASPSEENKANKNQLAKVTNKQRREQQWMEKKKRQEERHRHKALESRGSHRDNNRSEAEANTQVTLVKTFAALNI
Method in brief: as §1

[6] = target: T2, UniProt Q8TE49
T2 sequence (whole entry): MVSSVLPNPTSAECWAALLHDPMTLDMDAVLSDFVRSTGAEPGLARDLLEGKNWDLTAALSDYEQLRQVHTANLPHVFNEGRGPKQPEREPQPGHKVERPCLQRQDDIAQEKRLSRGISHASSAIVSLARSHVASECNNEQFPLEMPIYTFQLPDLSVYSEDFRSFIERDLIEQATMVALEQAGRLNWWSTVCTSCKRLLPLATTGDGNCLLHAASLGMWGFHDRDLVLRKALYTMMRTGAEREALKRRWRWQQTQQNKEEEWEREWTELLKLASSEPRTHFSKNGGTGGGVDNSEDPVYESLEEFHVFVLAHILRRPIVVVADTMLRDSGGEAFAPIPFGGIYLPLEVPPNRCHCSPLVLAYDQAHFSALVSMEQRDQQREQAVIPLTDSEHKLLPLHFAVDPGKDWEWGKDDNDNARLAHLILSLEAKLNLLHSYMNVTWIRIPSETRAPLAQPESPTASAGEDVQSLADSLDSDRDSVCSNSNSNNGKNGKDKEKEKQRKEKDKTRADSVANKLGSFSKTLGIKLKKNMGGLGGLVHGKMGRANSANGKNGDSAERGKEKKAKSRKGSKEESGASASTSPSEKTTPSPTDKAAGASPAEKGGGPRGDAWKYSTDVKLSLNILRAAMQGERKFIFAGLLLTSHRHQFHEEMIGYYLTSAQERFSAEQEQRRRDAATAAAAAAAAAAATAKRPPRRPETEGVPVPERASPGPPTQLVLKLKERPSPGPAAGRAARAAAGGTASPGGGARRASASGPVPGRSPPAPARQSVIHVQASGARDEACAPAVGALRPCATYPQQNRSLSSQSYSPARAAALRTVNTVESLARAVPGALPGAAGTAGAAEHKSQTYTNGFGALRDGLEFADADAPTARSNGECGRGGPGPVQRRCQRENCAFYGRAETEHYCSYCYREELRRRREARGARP
Method in brief: as §1

[7] = target: T3, UniProt Q9P2H5
T3 sequence (whole entry): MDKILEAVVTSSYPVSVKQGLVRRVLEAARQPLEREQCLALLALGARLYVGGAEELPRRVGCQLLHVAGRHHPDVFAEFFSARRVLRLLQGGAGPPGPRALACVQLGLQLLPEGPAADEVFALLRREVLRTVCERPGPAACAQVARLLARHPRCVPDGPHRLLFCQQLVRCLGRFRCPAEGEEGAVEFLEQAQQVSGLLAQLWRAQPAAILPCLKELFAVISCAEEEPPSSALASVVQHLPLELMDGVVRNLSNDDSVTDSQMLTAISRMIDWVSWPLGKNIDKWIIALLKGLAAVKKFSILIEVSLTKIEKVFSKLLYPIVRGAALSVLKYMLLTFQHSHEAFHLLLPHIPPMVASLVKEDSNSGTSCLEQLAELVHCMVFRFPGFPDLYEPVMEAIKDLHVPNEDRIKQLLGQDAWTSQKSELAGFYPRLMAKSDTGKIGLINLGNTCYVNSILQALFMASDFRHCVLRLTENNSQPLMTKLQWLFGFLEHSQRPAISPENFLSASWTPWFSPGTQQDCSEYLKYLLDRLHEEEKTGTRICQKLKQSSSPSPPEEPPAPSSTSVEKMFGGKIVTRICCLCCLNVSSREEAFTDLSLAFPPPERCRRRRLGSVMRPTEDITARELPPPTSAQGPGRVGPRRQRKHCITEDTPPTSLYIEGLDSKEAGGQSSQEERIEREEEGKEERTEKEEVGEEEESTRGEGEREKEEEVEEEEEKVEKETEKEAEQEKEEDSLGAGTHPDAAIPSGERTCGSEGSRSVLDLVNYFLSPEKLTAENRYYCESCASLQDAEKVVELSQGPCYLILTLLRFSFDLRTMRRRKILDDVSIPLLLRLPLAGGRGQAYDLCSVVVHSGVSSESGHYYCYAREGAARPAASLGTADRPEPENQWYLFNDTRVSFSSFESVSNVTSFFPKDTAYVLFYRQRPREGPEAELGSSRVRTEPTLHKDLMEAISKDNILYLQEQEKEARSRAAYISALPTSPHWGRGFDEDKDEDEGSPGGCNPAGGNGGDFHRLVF
Method in brief: as §1

[8] = target: T4, UniProt Q9UGI0
T4 sequence (whole entry): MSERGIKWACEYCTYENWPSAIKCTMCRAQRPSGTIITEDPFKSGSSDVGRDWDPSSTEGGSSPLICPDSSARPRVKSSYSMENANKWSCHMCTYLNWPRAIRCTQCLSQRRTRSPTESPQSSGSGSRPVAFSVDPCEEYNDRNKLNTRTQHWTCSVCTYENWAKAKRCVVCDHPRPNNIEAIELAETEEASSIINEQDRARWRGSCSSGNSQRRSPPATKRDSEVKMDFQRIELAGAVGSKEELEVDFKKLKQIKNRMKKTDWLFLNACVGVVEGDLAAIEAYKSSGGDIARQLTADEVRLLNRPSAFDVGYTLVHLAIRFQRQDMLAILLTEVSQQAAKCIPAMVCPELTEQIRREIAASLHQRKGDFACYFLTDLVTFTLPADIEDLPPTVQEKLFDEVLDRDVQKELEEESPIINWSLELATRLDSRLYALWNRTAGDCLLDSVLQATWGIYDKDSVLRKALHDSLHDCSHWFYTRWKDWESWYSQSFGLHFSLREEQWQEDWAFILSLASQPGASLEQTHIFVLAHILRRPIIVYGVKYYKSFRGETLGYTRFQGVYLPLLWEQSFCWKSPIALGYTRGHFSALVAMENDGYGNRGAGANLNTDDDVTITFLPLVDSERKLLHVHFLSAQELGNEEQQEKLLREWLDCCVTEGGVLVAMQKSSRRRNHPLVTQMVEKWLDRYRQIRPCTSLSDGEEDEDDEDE
Method in brief: as §1

[9] = target: T5, YOD1 (UniProt Q5VVQ6)
T5 sequence (whole entry): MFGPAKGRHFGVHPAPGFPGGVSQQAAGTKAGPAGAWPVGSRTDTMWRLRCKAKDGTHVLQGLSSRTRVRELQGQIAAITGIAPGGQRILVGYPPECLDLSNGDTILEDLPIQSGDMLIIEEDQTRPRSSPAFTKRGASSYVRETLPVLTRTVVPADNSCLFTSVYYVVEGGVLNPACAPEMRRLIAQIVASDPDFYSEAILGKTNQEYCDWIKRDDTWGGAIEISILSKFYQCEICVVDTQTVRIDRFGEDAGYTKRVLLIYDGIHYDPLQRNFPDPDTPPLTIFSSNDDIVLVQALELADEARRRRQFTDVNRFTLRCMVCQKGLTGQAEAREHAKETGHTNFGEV
Method in brief: as §1

Measured: log2 ratio of Biotin-Ahx-Ub-VS probe labelling

UniProt O00487, sequence (O00487 whole entry): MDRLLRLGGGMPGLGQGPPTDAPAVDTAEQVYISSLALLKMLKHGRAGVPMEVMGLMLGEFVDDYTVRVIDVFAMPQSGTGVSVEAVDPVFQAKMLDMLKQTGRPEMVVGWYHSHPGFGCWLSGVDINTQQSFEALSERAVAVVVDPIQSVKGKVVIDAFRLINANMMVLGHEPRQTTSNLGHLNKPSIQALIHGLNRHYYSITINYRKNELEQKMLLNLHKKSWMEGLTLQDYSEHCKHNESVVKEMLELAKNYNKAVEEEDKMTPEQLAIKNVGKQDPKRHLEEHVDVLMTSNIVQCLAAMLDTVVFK
UniProt P51784, sequence (P51784 whole entry): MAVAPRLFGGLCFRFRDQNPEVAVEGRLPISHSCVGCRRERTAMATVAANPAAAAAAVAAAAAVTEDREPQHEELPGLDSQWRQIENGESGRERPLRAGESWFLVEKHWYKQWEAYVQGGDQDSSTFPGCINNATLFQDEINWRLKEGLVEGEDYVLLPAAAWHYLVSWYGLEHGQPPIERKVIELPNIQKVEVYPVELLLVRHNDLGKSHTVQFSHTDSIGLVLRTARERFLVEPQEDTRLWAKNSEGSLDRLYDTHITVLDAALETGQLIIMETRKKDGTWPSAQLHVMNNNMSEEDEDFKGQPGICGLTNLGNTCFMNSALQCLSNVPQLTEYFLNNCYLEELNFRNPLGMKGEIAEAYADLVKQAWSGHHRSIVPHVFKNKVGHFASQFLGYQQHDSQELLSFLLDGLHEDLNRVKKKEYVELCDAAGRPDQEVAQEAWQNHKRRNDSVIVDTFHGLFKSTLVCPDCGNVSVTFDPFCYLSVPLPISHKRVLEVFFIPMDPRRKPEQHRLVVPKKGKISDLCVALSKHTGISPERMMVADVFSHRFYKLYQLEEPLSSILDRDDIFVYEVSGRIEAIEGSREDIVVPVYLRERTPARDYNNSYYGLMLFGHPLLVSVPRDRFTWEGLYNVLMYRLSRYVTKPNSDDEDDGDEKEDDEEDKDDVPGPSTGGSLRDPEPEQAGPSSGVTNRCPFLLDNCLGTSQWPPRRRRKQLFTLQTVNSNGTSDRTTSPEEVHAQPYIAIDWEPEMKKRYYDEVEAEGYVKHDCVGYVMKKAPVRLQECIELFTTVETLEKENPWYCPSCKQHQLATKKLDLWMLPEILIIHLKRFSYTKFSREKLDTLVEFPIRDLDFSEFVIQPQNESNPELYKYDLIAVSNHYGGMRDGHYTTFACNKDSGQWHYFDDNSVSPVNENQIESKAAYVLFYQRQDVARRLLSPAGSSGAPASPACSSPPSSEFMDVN
UniProt O00507, sequence (O00507 whole entry): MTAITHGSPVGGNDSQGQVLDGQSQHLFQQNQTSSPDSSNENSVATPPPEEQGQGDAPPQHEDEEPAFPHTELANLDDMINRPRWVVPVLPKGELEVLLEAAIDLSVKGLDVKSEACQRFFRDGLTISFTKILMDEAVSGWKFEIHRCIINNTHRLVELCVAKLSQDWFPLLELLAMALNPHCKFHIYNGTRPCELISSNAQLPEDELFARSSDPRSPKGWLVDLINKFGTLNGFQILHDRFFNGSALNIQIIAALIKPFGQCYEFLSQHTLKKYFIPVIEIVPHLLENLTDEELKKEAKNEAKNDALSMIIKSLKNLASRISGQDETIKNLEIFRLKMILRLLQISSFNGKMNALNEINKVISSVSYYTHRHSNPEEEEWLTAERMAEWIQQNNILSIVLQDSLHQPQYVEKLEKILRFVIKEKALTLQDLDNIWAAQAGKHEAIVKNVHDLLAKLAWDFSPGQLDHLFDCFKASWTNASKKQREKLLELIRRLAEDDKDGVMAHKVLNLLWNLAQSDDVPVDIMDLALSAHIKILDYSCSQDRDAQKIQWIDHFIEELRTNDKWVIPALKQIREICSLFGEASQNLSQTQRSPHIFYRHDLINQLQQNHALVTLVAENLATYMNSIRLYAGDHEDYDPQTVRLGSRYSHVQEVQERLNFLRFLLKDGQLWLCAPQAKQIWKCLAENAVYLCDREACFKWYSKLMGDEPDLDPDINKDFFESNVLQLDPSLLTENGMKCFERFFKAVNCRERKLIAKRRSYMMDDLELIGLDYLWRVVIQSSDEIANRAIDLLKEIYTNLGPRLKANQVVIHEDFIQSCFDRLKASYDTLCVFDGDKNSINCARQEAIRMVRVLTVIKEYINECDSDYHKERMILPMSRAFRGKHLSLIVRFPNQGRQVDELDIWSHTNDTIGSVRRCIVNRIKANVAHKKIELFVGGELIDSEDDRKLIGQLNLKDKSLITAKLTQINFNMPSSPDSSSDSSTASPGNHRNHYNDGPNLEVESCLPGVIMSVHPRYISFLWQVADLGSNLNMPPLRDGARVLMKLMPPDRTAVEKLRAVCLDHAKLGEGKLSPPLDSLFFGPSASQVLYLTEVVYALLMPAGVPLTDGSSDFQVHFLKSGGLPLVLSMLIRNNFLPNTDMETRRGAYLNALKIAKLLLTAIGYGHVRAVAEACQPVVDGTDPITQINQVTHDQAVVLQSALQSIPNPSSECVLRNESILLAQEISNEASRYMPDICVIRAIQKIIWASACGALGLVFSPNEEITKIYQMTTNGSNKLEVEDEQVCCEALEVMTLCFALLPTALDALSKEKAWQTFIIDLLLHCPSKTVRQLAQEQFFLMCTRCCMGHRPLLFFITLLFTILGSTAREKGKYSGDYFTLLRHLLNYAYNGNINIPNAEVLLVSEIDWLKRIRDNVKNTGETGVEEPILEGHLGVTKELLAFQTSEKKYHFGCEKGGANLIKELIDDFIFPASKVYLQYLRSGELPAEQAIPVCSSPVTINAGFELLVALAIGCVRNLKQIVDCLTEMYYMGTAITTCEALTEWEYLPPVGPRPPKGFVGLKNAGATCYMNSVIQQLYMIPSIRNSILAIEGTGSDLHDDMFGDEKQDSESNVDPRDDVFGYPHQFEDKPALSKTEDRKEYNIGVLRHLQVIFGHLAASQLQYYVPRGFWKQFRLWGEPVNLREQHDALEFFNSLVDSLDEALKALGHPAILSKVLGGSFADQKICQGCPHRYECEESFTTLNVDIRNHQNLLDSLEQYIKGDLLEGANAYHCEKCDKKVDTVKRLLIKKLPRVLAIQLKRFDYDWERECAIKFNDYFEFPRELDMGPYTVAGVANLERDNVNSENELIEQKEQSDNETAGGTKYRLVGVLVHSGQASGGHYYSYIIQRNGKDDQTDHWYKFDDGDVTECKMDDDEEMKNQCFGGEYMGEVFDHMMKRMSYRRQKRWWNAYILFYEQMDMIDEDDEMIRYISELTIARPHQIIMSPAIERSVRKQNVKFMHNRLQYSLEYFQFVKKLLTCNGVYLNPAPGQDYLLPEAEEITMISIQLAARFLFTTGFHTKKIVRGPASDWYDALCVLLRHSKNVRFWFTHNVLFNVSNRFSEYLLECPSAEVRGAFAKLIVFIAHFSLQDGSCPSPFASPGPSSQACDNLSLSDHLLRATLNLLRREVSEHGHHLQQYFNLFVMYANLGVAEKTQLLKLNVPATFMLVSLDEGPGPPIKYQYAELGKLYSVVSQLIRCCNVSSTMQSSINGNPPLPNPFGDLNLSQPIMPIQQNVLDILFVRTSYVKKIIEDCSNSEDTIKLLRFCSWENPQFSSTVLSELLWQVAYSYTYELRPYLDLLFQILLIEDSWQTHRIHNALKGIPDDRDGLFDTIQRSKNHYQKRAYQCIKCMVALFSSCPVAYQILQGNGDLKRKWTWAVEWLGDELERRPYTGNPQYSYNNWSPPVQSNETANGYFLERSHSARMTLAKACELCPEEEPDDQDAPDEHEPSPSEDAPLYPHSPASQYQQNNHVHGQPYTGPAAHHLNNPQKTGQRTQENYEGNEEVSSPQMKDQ

O=C(CCl)N1CCOCC1C1CC1 (centres undefined)
inactive: [1] -0.18 | [2] -0.226 | [3] -0.0511 | [4] 0.141 | [5] -0.288 | [6] -0.663 | [7] -0.279 | [8] -0.344 | [9] -0.172
